These results are taken from PubChem BioAssay AID687022 (Broad Institute, 2013).

SMILES strings stand for the structures. In all, about 1,000 compounds went through this assay and about 360 (36%) were called active. A selection follows. Values without a mark were called inactive.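 Rule for the calls: active = Fitted curve of melting temperature shift crosses the 1.0 threshold at or below the sample's highest valid tested concentration; inconclusive = Flat fit with activity 30 to 70, or invalid fit; inactive = Opposite direction, flat within 30, or no crossing.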

Sequence of Fibroblast growth factor 22 (Homo sapiens) (Q9HCT0 whole entry, looked up): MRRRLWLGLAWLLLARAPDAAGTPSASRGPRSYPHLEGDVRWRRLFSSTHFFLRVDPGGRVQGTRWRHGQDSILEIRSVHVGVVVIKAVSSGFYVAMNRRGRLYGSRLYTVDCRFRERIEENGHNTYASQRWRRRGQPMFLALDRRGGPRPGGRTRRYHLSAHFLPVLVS

The experiment has as its target Fibroblast growth factor 22 (Homo sapiens) (UniProt Q9HCT0). In words: binders of human FGF22 protein, dose response, FGF22 synaptogenesis inhibitor project, biophysical, thermal shift, cherry-pick (AID 687022). Note: reference of the scale not given here. Particulars: recombinant FGF22 thermal shift, SYPRO orange melting; series mostly up to 38 µM; Tm shift activity: at the top concentration.
Turning to `Cc1[nH]c(=O)[nH]c(=O)c1S(=O)(=O)Nc1cccc([N+](=O)[O-])c1C`, the “Tm shift activity” value is 0.356%.
`CCCNC(=O)N1CC(=O)N2[C@H](C1)[C@@H](c1ccc(-c3cccc(C)c3)cc1)[C@@H]2CO`: the “Tm shift activity” value is -0.204%.
The figure for `O=c1cc[nH]c2ccc(Cl)cc12` is -0.177%.
Then `CC(=O)c1cccc(NC(=O)C2CCCN2S(=O)(=O)c2cccs2)c1` (stereo not drawn), with 0.238%.
For `COc1ccc(CCC(C)NC(=O)Cc2ccc(OC)c(OC)c2)c(OC)c1` (stereo not drawn), the “Tm shift activity” value was -0.077%.
The figure for `CCCN(C)C[C@H]1Oc2cc(-c3ccncc3)ccc2S(=O)(=O)N([C@H](C)CO)C[C@H]1C` is -0.032%.
Then `O=C1C2C(C(=O)N1CCc1ccccc1)C1C=CC2C12CC2` (stereo not drawn), with -0.247%; and `CCOC(=O)C1CCC(CNCc2ccccc2C)CC1` (stereo not drawn), with 0.003%.
In the case of `N#CCSc1n[nH]c2nc3c(c(=O)n12)C1(CCCCC1)Cc1ccccc1-3`, the “Tm shift activity” value is 0.19%.
Then `COc1cc(C(=O)NC(=S)Nc2ccccc2[N+](=O)[O-])cc(OC)c1OC`, with -0.198% [at 19.5 µM]; and `C/C(=N\NC(=O)CNC(=O)c1ccncc1)c1ccc(C)cc1`, with -0.146%; and `CN(CC(=O)Nc1ccccc1Cl)C(=O)COC(=O)c1nc(Cl)ccc1Cl`, with -0.071%.
On to `CCn1c(O)c(C=NCc2ccccc2)sc1=S`, for which the “Tm shift activity” value was 0%.
The figure for `C[C@@H]1CN([C@H](C)CO)C(=O)Cc2cc(NS(C)(=O)=O)ccc2O[C@@H]1CN(C)Cc1ccc(C(=O)O)cc1` is 0.177% [at 42 µM]; for `CC(C)CC#Cc1cnc2c(c1)C(=O)N([C@@H](C)CO)C[C@H](C)[C@@H](CN(C)Cc1ccccn1)O2` it is 0.044%.
Consider `O=C(CCc1ccc(S(=O)(=O)N2CCOCC2)cc1)Nc1ccccc1F`, for which the “Tm shift activity” value was -0.061%.
The figure for `C/C=C/c1ccc([C@@H]2[C@H](C#N)N(C(=O)CN3CCOCC3)[C@H]2CO)cc1` is -0.102% [at 42 µM].
The figure for `COc1cc(CCC(=O)OCC(=O)Nc2ccc(C)cc2Br)cc(OC)c1OC` is -0.237%; for `CN1CCN(C(=O)C[C@@H]2CC[C@H]3[C@@H](COC[C@H](O)CN3CC3CCCCC3)O2)CC1` it is 0.165%.
The figure for `C[C@H]1CN([C@@H](C)CO)S(=O)(=O)c2ccc(/C=C/c3ccccc3)cc2O[C@@H]1CN(C)Cc1ccc(C(=O)O)cc1` is -0.154% [at 42 µM]; for `CCCC#Cc1ccc2c(c1)O[C@H](CN(C)C(C)=O)[C@@H](C)CN([C@@H](C)CO)S2(=O)=O` it is -3.12%.
Consider `C[C@H]1CN([C@@H](C)CO)S(=O)(=O)c2ccc(C#Cc3ccncc3)cc2O[C@H]1CN(C)C(=O)Nc1ccc2c(c1)OCO2`, for which the “Tm shift activity” value is 0.854%.
The figure for `COc1cc(C2C(C#N)=C(N)Oc3n[nH]c(-c4cccnc4)c32)cc(Br)c1O` (stereo not drawn) is -0.165%.
Then `C[C@@H]1CN([C@@H](C)CO)C(=O)CCCn2nncc2CO[C@H]1CN(C)Cc1ccccc1C(=O)O`, with -0.141% [at 42 µM]; and `CCN1C(=O)c2cccc3c(S(=O)(=O)Nc4ccc(O)c(C(=O)O)c4)ccc1c23`, with 0.895% [at 5 µM]; and `O=C(COc1ccc(S(=O)(=O)Nc2ccccc2)cc1)NCc1ccncc1`, with 0.021%.
Then `CN(C)CCN1C(=O)C2C3C=CC(C3)C2C1=O` (stereo not drawn), with 0.54%; and `COCC(=O)N(C)C[C@H]1Oc2cc(C#Cc3ccccc3)ccc2S(=O)(=O)N([C@H](C)CO)C[C@H]1C`, with 0.274% [at 42 µM].
Consider `O=C(NCC[C@@H]1CC[C@@H](NC(=O)C2CCOCC2)[C@H](CO)O1)Nc1ccc(Cl)cc1`, for which the “Tm shift activity” value is 0.778% [at 42 µM].
The figure for `CC(C)NC(=O)Nc1ccc2c(c1)C(=O)N([C@H](C)CO)C[C@H](C)[C@H](CN(C)C(=O)Nc1cccc3ccccc13)O2` is -0.245% [at 42 µM].
Take `O=C(O)C1CSC2(CCN(Cc3ccccc3)CC2)N1` (stereo not drawn): the “Tm shift activity” value was -0.082%.
Then `Fc1ccccc1Nc1n[nH]c(=S)s1`, with -3.98%; and `O=C(N/N=C/c1cccc(O)c1)c1cc(-c2ccc3c(c2)OCO3)n[nH]1`, with 0.613%; and `COc1cc(/C=N/NC(=O)c2ccncc2)ccc1OCC(=O)Nc1cccc([N+](=O)[O-])c1`, with -0.027%.
The figure for `CC(=O)N(C)C[C@@H]1Oc2ncc(C#CC(C)(C)O)cc2C(=O)N([C@@H](C)CO)C[C@H]1C` is -0.011%; for `Cc1nc2cc(C(=O)NCc3ccc4c(c3)OCO4)ccc2n1-c1ccc(Br)cc1` it is 0.351%; for `O=[N+]([O-])c1ccc2oc(/C=C/c3ccc(O)cc3)nc2c1` it is -0.179%.
For `C[C@@H]1CN([C@@H](C)CO)C(=O)c2cc(NS(C)(=O)=O)ccc2O[C@@H]1CN(C)Cc1ccc2c(c1)OCO2`, the “Tm shift activity” value is -0.083%.
The figure for `C[C@H](CO)N1C[C@H](C)[C@H](CN(C)C(=O)CC2CC2)Oc2ncc(C#CC3(O)CCCC3)cc2C1=O` is -0.167%; for `O=C(NC[C@@H]1[C@H](c2ccccc2)[C@H](CO)N1C(=O)Cc1cccnc1)C1CC1` it is -0.166% [at 42 µM]; for `CCc1cccc(NS(=O)(=O)c2ccc3c(c2)NC(=O)CC(=O)N3)c1` it is 0.132%.
As for `CCC(=O)N1CC2(C1)[C@H](c1ccc(-c3cccc(C)c3)cc1)[C@@H](CO)N2S(C)(=O)=O`, the “Tm shift activity” value was -0.418%.
Then `O=C(C1CCOCC1)N1C[C@@H]2[C@H](c3ccccc31)[C@@H](CO)N2Cc1ccccc1`, with -0.009% [at 42 µM]; and `CC(OC(=O)c1ccccc1)C(=O)NCCC1=CCCCC1` (stereo not drawn), with -0.183%.
In the case of `O=C(COc1cccc(Cl)c1)NCC(c1cccs1)N1CCOCC1` (stereo not drawn), the “Tm shift activity” value was -0.157%.
The figure for `Cc1cccc(NC(=O)COc2coc(CN3CCc4ccccc4C3)cc2=O)c1` is 0.031%.
Consider `c1ccc(NCc2ccccn2)cc1`, for which the “Tm shift activity” value is 0.047%.
Turning to `CN1CCN(C(=O)C[C@H]2C=C[C@@H](NC(=O)c3ccc4c(c3)OCO4)[C@H](CO)O2)CC1`, the “Tm shift activity” value is 0.43% [at 42 µM].
As for `CN(C)S(=O)(=O)n1cnc([C@@H]2[C@@H]3C(=O)OC[C@@H]3C[C@]23N=CN(Cc2ccccc2)C3=O)c1`, the “Tm shift activity” value was -0.031%.
Then `O=[N+]([O-])c1ccc2nc(-c3ccc(Cl)cc3)[nH]c2c1`, with 0.366%.
Then `O=C(Nc1cccc2ccccc12)c1cccc([N+](=O)[O-])c1`, with 0.033%.
The figure for `CCc1ccc(NC(=O)c2ccc(-n3cncn3)c([N+](=O)[O-])c2)cc1` is 0.367%.
`Cc1nc2ccc(NC(=O)c3cc([N+](=O)[O-])cc([N+](=O)[O-])c3Cl)cc2s1`: the “Tm shift activity” value was 0.47%.
In the case of `COc1cc([N+](=O)[O-])ccc1NC(=O)CN1CCCC1`, the “Tm shift activity” value was 0.026%.
Then `CN=C1NN=C(c2cc(C)n(-c3c(C)n(C)n(-c4ccccc4)c3=O)c2C)CS1`, with -0.139%; and `Cc1ccc(-c2c[n+](CC(=O)Nc3ccc(C)cc3C)c3n2CCC3)cc1`, with -0.152%; and `Cn1cccc1/C=N/NC(=O)Cc1cccc2ccccc12`, with -0.271%.
The figure for `COC(=O)Cc1n[nH]c(=O)c2ccccc12` is -0.034%; for `O=C(NCCc1c[nH]c2ccccc12)C(=O)NCC1CCCO1` (stereo not drawn) it is -0.006%.
The figure for `N#CCC(=O)Nc1ccc(C(=O)NCCc2c[nH]c3ccccc23)cc1` is -0.09% [at 10 µM].
Consider `COc1cccc(S(=O)(=O)Nc2ccc3c(c2)[C@@H]2C[C@H](CC(=O)NC4CCCCC4)O[C@@H](CO)[C@@H]2O3)c1`, for which the “Tm shift activity” value is -0.228%.
Then `C=CCC1c2cccc(C(=O)O)c2C(=O)N1c1cccc(OC)c1` (stereo not drawn), with 0.004%.
Regarding `COCC(=O)Nc1ccc2c(c1)[C@H]1C[C@@H](CC(=O)NCc3ccccn3)O[C@H](CO)[C@H]1O2`, the “Tm shift activity” value was -0.244%.
Then `CCOC(=O)c1c(C)oc2cc(Br)c(O)c(Br)c12`, with 0.458%.
The figure for `C[C@H]1CN([C@@H](C)CO)C(=O)c2cc(NS(=O)(=O)c3ccc(Cl)cc3)ccc2O[C@@H]1CN(C)C(=O)Nc1ccc2c(c1)OCO2` is 0.029% [at 42 µM].
As for `CCC(=O)N1[C@H](CO)[C@@H](c2ccccc2)[C@H]1CN(C)C(=O)CN1CCOCC1`, the “Tm shift activity” value is -0.119%.
With `O=C(c1cccc(F)c1)N1C[C@H]2[C@@H](c3ccccc31)[C@@H](CO)N2C(=O)c1ccccn1`, the “Tm shift activity” value was -0.197% [at 42 µM].
Then `CCOc1ccc(NC(=O)c2cccc(-n3cccc3)c2)cc1S(=O)(=O)N1CCOCC1`, with 0.046%; and `CC(C)NC(=O)N1[C@H](CO)[C@H](c2ccccc2-c2ccc(F)cc2)[C@@H]1C#N`, with 0.245%; and `O=C(O)C1CCN(S(=O)(=O)Cc2ccccc2)CC1`, with 0.131%.
The figure for `COc1ccc(NC(=O)CN(c2ccc(C(C)C)cc2)S(=O)(=O)c2c(C)noc2C)cc1OC` is -0.176%; for `CO[C@@H]1CN(C)C(=O)c2cc(NC(=O)C3CCCC3)ccc2OC[C@H](C)N(CCC(F)(F)F)C[C@H]1C` it is -0.068%.
The figure for `NS(=O)(=O)c1ccc2c(c1)C(=NO)c1cc(S(N)(=O)=O)ccc1-2` is 0.643%.
`Oc1c(CN2CCOCC2)cc(CN2CCOCC2)c(O)c1O`: the “Tm shift activity” value was 0.514%.
Then `O=C(Nc1ccccc1Cl)N1[C@H](CO)[C@@H]2c3ccccc3NC[C@@H]21`, with -0.115%.
Then `COc1ccc(NS(=O)(=O)c2cc(N=Nc3c(O)[nH]c(=O)[nH]c3=O)ccc2Cl)cc1`, with -0.202%; and `COc1ccccc1C(=O)N1C[C@H]2[C@@H](c3ccccc31)[C@H](CO)N2C(=O)C1CCCCC1`, with -0.165%.
Regarding `N#C[C@@H]1[C@@H](c2ccc(C3=CCCCC3)cc2)[C@H](CO)N1S(=O)(=O)c1ccccc1`, the “Tm shift activity” value was 0.72%.
The figure for `Cc1cccc(C(=O)NNC(=O)c2ccc(NS(=O)(=O)c3cccs3)cc2)c1C` is -0.21%.
The figure for `COc1ccccc1NC(=O)c1ccc(NC(=O)COC(=O)c2ccc(O)cc2)cc1` is 0.436%; for `COc1ccccc1N(C)S(=O)(=O)c1ccc(C(=O)Nc2ccc(C(N)=O)cc2)cc1` it is 0.212%.
The figure for `CCC(C)N(C(=O)COc1ccc(-c2nnco2)cc1)C1CCS(=O)(=O)C1` (stereo not drawn) is -0.201%; for `O=C(Nc1cccc(S(=O)(=O)N2CCCCC2)c1)C1=NN(c2ccccc2)C(=O)CC1` it is 0.048%.
Take `COc1cccc(NC(=O)N[C@@H]2CC[C@@H](CC(=O)Nc3ccccc3)O[C@H]2CO)c1`: the “Tm shift activity” value was 0.248%.
The figure for `CN(C)CC(=O)Nc1ccc2c(c1)[C@H]1C[C@@H](CC(=O)NCC3CC3)O[C@H](CO)[C@H]1O2` is -0.011%; for `COC(=O)[C@]1(C)N[C@H](c2ccc(-c3ccccc3)cc2)[C@@H]2C(=O)N(C)C(=O)[C@@H]21` it is -0.021%.
As for `Cc1ccc(S(=O)(=O)Nc2ccc3c(c2)CC(=O)N([C@H](C)CO)C[C@@H](C)[C@H](CN(C)C(=O)Nc2ccccc2)O3)cc1`, the “Tm shift activity” value is -0.162%.
With `COc1ccc(C(=O)Nc2ccccc2N2CCOCC2)cc1S(=O)(=O)N1CCOCC1`, the “Tm shift activity” value was -0.009%.
